Screens (PubChem)
In the library only some 2.4% were active in any assay of this set; here they are far more common.
Pol kappa inh: qHTS for Inhibitors of Polymerase Kappa; purified Pol kappa, fluorescent DNA synthesis assay, 10 min; Potency, µM (doses to about 107 µM), for the others: top-dose activity, negative = inhibition, usual class: inhibitors; hit rate 0.53% among 400,000; also: % is scaled to controls: 0 for no effect and ±100 for the full control effect
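Pol kappa 10 nM + cpd, 15 min RT; start w/ substrate 50 nM final; fluorescence kinetic read, 0 and 10 min. Neg ctrl: buffer, no enzyme.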
WRN helicase inh: qHTS for Inhibitors of WRN Helicase; Bifunctional 3'-5' exonuclease/ATP-dependent helicase WRN (Homo sapiens), Q14191; WRN helicase unwinding, fluorescent forked duplex, kinetic; Potency, µM (doses to about 114 µM), without a hit: top-dose activity change, negative = inhibition, hits mostly inhibitors; hit rate 0.46% among 360,000; also: % is scaled to controls: 0 for no effect and ±100 for the full control effect; nearly all actives have a fitted effect of over 55% in size
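Primary qHTS, 1536-well format. 20 nM WRN + compound, 15 min RT; start with 100 nM forked fluorophore/quencher duplex, 2 mM ATP (final); kinetic read ex 525/em 598 nm.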
Pol eta inh: qHTS for Inhibitors of Polymerase Eta; DNA polymerase eta (Homo sapiens), Q9Y253; recombinant Pol eta, fluorescent DNA replication assay; Potency, µM (series often up to 114 µM), without a hit: at the top dose activity change, negative = inhibition, usual class: inhibitors; hit rate 1.2% among 390,000; AID 588591, 2011; also: % is scaled to controls: 0 for no effect and ±100 for the full control effect
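Fluorescent replication assay: 50 nM final substrate added after a 15 min room-temperature compound preincubation with 10 nM enzyme. Signal taken at 0 min and again at 10 min.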
POLB inh: qHTS Assay for Inhibitors of DNA Polymerase Beta. Pol beta primer extension/strand displacement, fluorescence kinetic. hit rate 1.3% among 340,000. P06746. Potency, µM (titrated, usually from 114 µM), for the others: at the top dose activity change, negative = inhibition, actives largely listed as inhibitors; also: % is scaled to controls: 0 for no effect and ±100 for the full control effect
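Human Pol beta at 10 nM; strand-displacement substrate 50 nM final. Compound exposure 15 min at room temperature before start, reaction 10 min at room temperature.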
FEN1 inh: qHTS Assay for the Inhibitors of Human Flap endonuclease 1 (FEN1) | AID 588795, 2011 | Recombinant FEN1 flap cleavage, fluorescence, 15 min | Potency, µM (series often up to 114 µM), for the others: at the top dose activity change, negative = inhibition, usual class: inhibitors | P39748 | hit rate 0.35% among 390,000; also: % is scaled to controls: 0 for no effect and ±100 for the full control effect; nearly all actives have a fitted effect of over 65% in size
Target sequence (P39748 whole entry, looked up): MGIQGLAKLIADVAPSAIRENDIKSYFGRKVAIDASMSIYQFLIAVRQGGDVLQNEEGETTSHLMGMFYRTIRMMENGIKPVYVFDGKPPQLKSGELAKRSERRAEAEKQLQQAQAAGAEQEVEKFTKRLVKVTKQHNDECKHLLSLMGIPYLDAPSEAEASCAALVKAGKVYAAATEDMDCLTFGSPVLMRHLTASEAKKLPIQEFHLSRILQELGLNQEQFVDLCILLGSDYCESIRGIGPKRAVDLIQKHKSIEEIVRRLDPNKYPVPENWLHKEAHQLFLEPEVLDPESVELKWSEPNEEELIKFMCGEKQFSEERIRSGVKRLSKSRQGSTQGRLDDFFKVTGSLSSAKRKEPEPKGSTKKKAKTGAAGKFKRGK
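In this screen, 50 nM flap DNA substrate was added to 10 nM FEN1 pretreated with compound for 15 min at room temperature; cleavage was followed with reads at 0 and 15 min, and Hill fitting gave concentration–response parameters.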
POLI inh: qHTS for Inhibitors of Polymerase Iota; Pol iota fluorescent replication assay, 10 min; Potency, µM (top dose mostly 115 µM), inactives show at the highest dose activity, negative = inhibition, hits mostly inhibitors; hit rate 1% among 390,000; AID 588590, 2011
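Fluorescent replication assay read twice, at 0 min and 10 min after adding 50 nM (final) substrate. Enzyme (10 nM) and compounds were first incubated 15 min at room temperature; enzyme-free buffer wells were negative controls.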
The depositor's hits bear a star; ? = inconclusive; nt = no result shown; ! = not active in a repeat; [ ] = another dose, or the depositor's remark. Calls follow the shape of the dose curve; as a rule, active = well fitted curve in the direction sought with a large enough effect; inconclusive = small, poorly fitted or top-dose-only effect, or another doubt; inactive = no such curve, though single readings can be large; an effect the other way counts as inactive or inconclusive. Potency is read from the fitted curve at half-maximal effect.

SMILES	Pol kappa inh	WRN helicase inh	Pol eta inh	POLB inh	FEN1 inh	POLI inh
CCOc1ccc(C(C(=O)NCC2CCCO2)N(CCc2cccc(C)c2)C(=O)c2snc(C(N)=O)c2N)cc1 (centres undefined)	-5.5%	-6.5%	?	8.0%	0.8%	92.2%
CC(=O)Nc1ccc(SCC(=O)c2ccc(Br)s2)cc1	1.3%	-30.4%	-15.2%	2.6%	1.3%	?
O=C(O)/C(=C\c1ccc(-c2ccc(F)cc2)o1)c1ccccc1	?	?	-10.0%	?	-9.7%	?
COc1cc(/C=N/NC(=O)c2cccnc2)ccc1OCC(=O)Nc1ccc(C)cc1	?	-3.8%	?	12.6µM*	-1.8%	?
CN1CC(=O)Nc2ccc(F)cc2C1=O	3.5%	3.6%	-10.3%	43.1%	-3.1%	-3.0%
Cc1nn(-c2ccccc2)c2nc(N)c(C#N)c(-c3ccc(O)c(O)c3)c12	-3.4%	-10.4%[11.6 µM]	50.1µM*	?	-23.4%	?
CCOCCn1c(=O)c2c(nc3n2CCN3c2ccc(C)cc2)n(C)c1=O	-12.1%	5.7%	-19.5%	nt	0.0%	9.3%
O=C(/C=C/c1ccccc1)NC(NC(=S)Nc1ccc(C(=O)O)cc1)C(Cl)(Cl)Cl (centres undefined)	2.9%	-27.5%	-4.8%	16.2%	0.4%	13.4%
O=C(O)/C(=C\c1cccc(F)c1)c1ccc(S(=O)(=O)N2CCCCC2)s1	-19.8%	?	?	22.4µM*	0.7%	?
COC(=O)c1ccc(-n2c(C)cc(C(=O)CCl)c2C)cc1	-5.1%	-10.4%[57.1 µM]	?	-10.8%	16.0%	12.6µM*
CCOC(=O)C1(Cc2ccc(OC)cc2)CCN(C(=O)CCn2cccn2)CC1	-18.4%	-4.1%	4.7%	0.8%	2.9%	16.5%
COc1cccc(-n2cnc(=O)c3cccnc32)c1	5.2%	-1.0%	-12.6%	13.8%	-4.9%	31.6%
COc1ccc2nc(NNC(=O)c3cc(=O)c4ccccc4o3)sc2c1	11.0%	-9.1%[57.1 µM]	79.4µM*	?	1.2%	-6.3%
CC(C)CCNC(=O)c1c[nH]c2ccc(S(=O)(=O)N3CCC4(CC3)OCCO4)cc2c1=O	-3.0%	-14.4%	-0.8%	35.5µM*	-8.2%	6.5%
COc1cc(/C=N/NC(=O)NC2CCCCC2)ccc1O	-0.1%	-6.4%	-20.1%	0.6%	-3.3%	19.4%
CN(C(=O)c1ccccn1)c1nnc(-c2cccnc2)s1	4.3%	-0.6%	-0.8%	-1.9%	-1.6%	6.0%
c1ccc(OCc2nn3c(-c4n[nH]c5c4CCC5)nnc3s2)cc1	-26.5%	-25.2%	?	?	-1.1%	?
C(=NNC1=NCCN1)c1ccnc2ccccc12	nt	3.8%	nt	nt	nt	nt
CC(=O)N(C1=C(O)c2ccccc2C(=O)C1=O)C1CCCCC1	-8.2%	0.6%	6.2%	21.0%	-10.0%	28.9%
CCOC(=O)c1nn(-c2ccccc2)c(C)c1C(C)=O	-5.8%	-2.1%	-9.1%	-1.5%	13.7%	?
O=C(CSC(=S)N1CCCC1)c1cc(Br)cc(Br)c1O	?	56.2µM*	?	50.1µM*	-14.8%	?
Cc1ccc(OCCCC(=O)NC(C)c2ccccc2)cc1 (centres undefined)	1.2%	-0.7%[57.1 µM]	-12.5%	-1.5%	4.0%	0.2%
CC(C)(C)c1ccccc1NC(=O)C1=COCCO1	-3.3%	-0.8%	-7.0%	nt	-0.9%	62.6%
COC(=O)c1sc(N)c(C(=O)OC)c1COC(=O)CCNS(=O)(=O)c1ccc(C)cc1	-9.4%	-12.0%[57.1 µM]	?	9.6%	-16.4%	89.1µM*
CCOc1ccc(N=Nc2c(=O)[nH]n3c(=O)c4c([nH]c23)CCCC4)cc1	-12.4%	-31.1%	-18.1%	50.1µM*	-6.6%	19.6%
SMILES	Pol kappa inh	WRN helicase inh	Pol eta inh	POLB inh	FEN1 inh	POLI inh
COc1ccc(OCC(=O)Nc2ccccc2Cl)cc1	-0.7%	1.5%	-2.8%	17.8µM*	1.1%	23.7%
CSc1nsc(SCC(=O)Nc2ccc(NC(C)=O)cc2)n1	-10.2%	-22.8%	-25.6%	36.9%	9.0%	45.5%
Cc1cccc(/C=N/Nc2ccc3ccccc3n2)c1	-1.7%	-7.4%	-6.9%	?	0.1%	-12.0%
COc1ccc(CNC(=O)C2CCN(S(=O)(=O)c3ccc4nc5c(c(C(=O)O)c4c3)CC(C)CC5)CC2)cc1 (centres undefined)	-10.8%	-8.7%	?	?	-6.0%	89.1µM*
O=S(=O)(Cc1ccccc1Cl)NCCOc1ccccc1	6.2%	-11.8%[57.1 µM]	-14.8%	9.4%	-3.2%	12.6%
O=C(COC(=O)CNC(=O)c1ccc(-c2ccccc2)cc1)NCc1ccco1	-9.7%	-13.9%	-21.9%	8.91µM*	0.9%	70.5%
C=C(/C=C/c1ccc(N(C)C)cc1)c1nc2ccccc2s1	?	nt	nt	nt	25.1µM*	?
Cn1cccc1CC(=O)N/N=C/c1ccco1	-27.3%	-0.7%	-8.3%	?	1.8%	22.1%
NC(=S)N=Nc1ccc(NN=C(N)N)cc1	?	?	-14.4%	-3.7%	50.1µM*	?
COCCNc1nc(-c2cccc(NS(C)(=O)=O)c2)nc2ccccc12	25.1µM*	nt	nt	nt	nt	nt
C#CCOCCOCCOCCNc1nc(N2CCN(C(=O)[C@H](Cc3ccc(O)cc3)n3cc([C@@H](N)CC(C)C)nn3)CC2)nc(N2CCN(C(=O)[C@H](Cc3cc4ccccc4[nH]3)n3cc([C@@H](N)CC(C)C)nn3)CC2)n1	-4.1%	?	-19.5%	35.5µM*	-4.5%	?
COc1ccc2nc(NC(=O)c3cc(=O)c4cc(C)c(C)cc4o3)sc2c1	-14.6%	nt	-12.1%	-10.9%	-7.4%	30.5%
CC(=O)Nc1ccc(/C=C/C(=O)c2ccc3c(c2)OCCO3)cc1	-17.0%	-4.6%	-21.8%	15.6%	9.0%	?
Cc1ccc(OCC(=O)Nc2sc3c(c2C#N)CC(C)(C)NC3(C)C)cc1	-6.7%	2.7%	-3.9%	-16.6%	0.7%	133.2%
O=C(O)CNS(=O)(=O)Cc1ccccc1	0.0%	3.6%	-16.1%	15.5%	1.1%	14.3%
COc1ccccc1C(=O)Nc1ccc2c(c1)C(=O)NC2=O	-16.1%	-20.0%	-13.0%	56.2µM*	-1.0%	12.3%
C=CCn1c(SCc2nc3sc(C(=O)O)c(C)c3c(=O)[nH]2)nnc1-c1ccccc1	-37.3%	-35.4%[57.1 µM]	31.6µM*	-0.2%	-11.9%	?
Oc1c(CN2CCc3ccccc3C2)cc(Cl)c2cccnc12	-1.9%	3.1%	-16.8%	35.0%	39.8µM*	65.4%
CCS(=O)(=O)N1Cc2ccccc2CC1C(=O)Nc1nnc(SCc2ccc(C#N)cc2)s1 (centres undefined)	?	?	?	10µM*	-8.6%	?
O=C(/C=C/c1ccco1)NCc1ccccn1	2.0%	-7.3%	-3.2%	2.3%	-3.4%	16.0%
